Measurements: PubChem BioAssay (Tox21)
Inconclusive results are not listed. Where a call stands in place of a potency, no number is given. A number with no mark means an inactive call. The source made the active and inactive calls. Calls come from the whole dose curve; as a rule, active = well fitted activation curve with a large enough effect in the repeat runs; inconclusive = weak or mixed curves; inactive = flat fitted curve, though single readings scatter. Positions of bridges follow the written chain, without caps; N, C: chain ends. Non-standard residues stand in square brackets, D forms with d. Residues, ends and D or L forms follow the SMILES beside them. hArg = N=C(N)NCCCC[C@H](N)C(=O)O; Mpa = O=C(O)CCS

assay: A CellTox Green Cytotoxicity Assay to monitor cytotoxicity in HepG2 cells - 24 hour (AID 1224878); settings: CellTox Green fluorescence; series mostly up to 76.8 µM; note: nearly all actives have a fitted effect of over 45% in size
Method in brief: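 Nonlytic assay: viable cells exclude the dye, so fluorescence scales with cell death. HepG2 at 600 cells/well, compounds added after 5 h, signal read across 40 h.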

SMILES | Potency | cytotoxicity
Cc1c(Cl)cccc1Cl | inactive | 
C[C@]12CCC(=O)C=C1CC[C@H]1[C@@H]3CC[C@](O)(C(=O)CO)[C@@]3(C)C[C@H](O)[C@@]12F | inactive | 
CCn1cc(C(=O)O)c(=O)c2cnc(N3CCCC3)nc21 |  | 0.605% [at 6.97 µM]
CCOC(CN1CCN(CC(C)C(=O)c2ccccc2)CC1)c1ccccc1 (configuration not stated) |  | -18.2% [at 15.8 µM]
CC(N)CCCC(C)(C)O (configuration not stated) | inactive | 
CCCCOC(=O)[C@H](C)O | inactive | 
O=C(CCCl)NCCc1ccccc1 | inactive | 
c1ccc2c(CC3=NCCN3)cccc2c1 | inactive | 
C=CCSSCCC | inactive | 
COc1cc2c(cc1OC)CN(C(=O)[C@H](C)N[C@@H](CCc1ccccc1)C(=O)O)[C@H](C(=O)O)C2 | inactive | 
CC(=O)CCc1ccc(OC(C)=O)cc1 | inactive | 
Cc1ccc(C(C)NC(=O)[C@@H](NC(=O)OC(C)C)C(C)C)cc1 (some centres not stated) | inactive | 
CN(C)CCOC(=O)C(c1ccccc1)C1(O)CCCC1 (configuration not stated) | inactive | 
Cc1cc(C)c(C(=O)O)c(C)c1 | inactive | 
O=C(NCN1CCOCC1)c1cnccn1 | inactive | 
COC(C)(OC)OC | inactive | 
Cc1c(NC(=O)c2cccnc2)c(=O)n(-c2ccccc2)n1C | inactive | 
CC1OCCC1=O (configuration not stated) | inactive | 
Cc1ccc(C(=O)O)cc1[N+](=O)[O-] | inactive | 

SMILES | Potency | cytotoxicity
CC1c2ccccc2CN1NC(=O)c1ccc(Cl)c(S(N)(=O)=O)c1 (configuration not stated) | inactive | 
c1ccc2cnccc2c1 | inactive | 
C[Si]1(C)O[Si](C)(C)O[Si](C)(C)O[Si](C)(C)O[Si](C)(C)O1 | inactive | 
NC(=O)[C@@H]1CSSCCC(=O)N[C@@H](CCCCN=C(N)N)C(=O)NCC(=O)N[C@@H](CC(=O)O)C(=O)N[C@@H](Cc2c[nH]c3ccccc23)C(=O)N2CCC[C@H]2C(=O)N1 ([Mpa][hArg]GDWPC-NH2; disulfide 1-7) | inactive | 
C=CC(=O)OCC1CCCO1 (configuration not stated) | inactive | 
CCCCCCCCCOC(=O)c1ccccc1C(=O)OCCCCCCCCC | inactive | 
CC(C)COC(=O)c1ccccc1 | inactive | 
COC(=O)c1cc(Cl)cc(Cl)c1 | inactive | 
CC1(C)Cc2cccc(N)c2O1 | inactive | 
CCCCOCC(C)O (configuration not stated) | inactive | 
c1ccc(-c2nn[nH]n2)cc1 | inactive | 
CO/N=C(/C(=O)N[C@@H]1C(=O)N2C(C(=O)[O-])=C(C[n+]3ccn4ncccc43)CS[C@H]12)c1nsc(N)n1 | inactive | 
CC(C)(CO)C(O)C(=O)NCCCO (configuration not stated) | inactive | 
C[C@H]1[C@@H](c2ccccc2)NC(=O)N1C | inactive | 
C=CCCCC | inactive | 
CCOCCOCC | inactive | 
CN(C)CCCO[C@@H]1[C@H]2OC(C)(C)O[C@H]2O[C@@H]1C(O)CO (some centres not stated) | inactive | 
ONc1ccccc1 | inactive | 
